From PubChem BioAssay
IDE exosite FP: insulin-degrading enzyme (human) exo-site inhibition | P14735 | purified IDE, FL-6b probe fluorescence polarization; stronger effect = lower value | z-score at 20 µM | 6.3% of 17,000 active;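 active = z-score of -3 or lower, meaning strong loss of probe binding signal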;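 note: His-tagged human IDE residues 42-1019 made in E. coli with 30 nM FL-6b probe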
* = called active by the depositor; ! = repeats disagree. This excerpt belongs to a sample that is enriched for hits.

SMILES	IDE exosite FP
CCC(=O)Nc1ccc2c(c1)C(=O)N(C)C[C@H](OC)[C@H](C)CN(C(=O)Cc1cccnc1)[C@@H](C)CO2	1.69
O=C(CN1CCOCC1)N1CC(=O)N2[C@H](CO)[C@@H](c3ccc(/C=C/c4ccccc4)cc3)[C@@H]2C1	-4.39*
COc1ccc(-c2ccc(C3[C@@H]4CN(C(=O)c5ccc(F)cc5)C[C@H]3N4)cc2)cc1 (stereo partly drawn)	1.2
N#C[C@H]1[C@H](c2ccc(-c3cccc(F)c3)cc2)[C@@H](CO)N1C(=O)c1cccnc1	1.34
O=C(c1ccccc1)N1CC(=O)N2[C@H](C1)[C@H](c1ccc(-c3ccccc3)cc1)[C@@H]2CO	-1.14
O=C(c1cnccn1)N1CC(=O)N2[C@H](CO)[C@H](c3ccc(-c4ccc(F)cc4)cc3)[C@@H]2C1	3.5
COc1ccc(-c2ccc([C@H]3[C@H](C#N)N(C(=O)C4CCCC4)[C@H]3CO)cc2)cc1	0.474
CC(=O)N1CCCCN2[C@H](C1)[C@H](c1ccc(-c3cccc(C(=O)N(C)C)c3)cc1)[C@@H]2CO	1.88
CCCC#Cc1ccc([C@@H]2[C@H](CO)N3C(=O)CN(C(=O)c4ccccn4)C[C@@H]23)cc1	-3.22*
COCC(=O)N1[C@@H](C#N)[C@@H](c2ccc(C#CCC3CCCC3)cc2)[C@@H]1CO	1.15
Cc1cccc(-c2ccc([C@H]3[C@@H](CO)N4CCCCN(Cc5cccnc5)C[C@@H]34)cc2)c1	-1.8
Cc1cccc(-c2ccc([C@@H]3[C@H](CO)N4CCCCN(C(=O)NC(C)C)C[C@@H]34)cc2)c1	-11.1*
Cc1cccc(-c2ccc([C@@H]3[C@H]4CN(S(=O)(=O)c5cccs5)CCCCN4[C@H]3CO)cc2)c1	0.548
COc1cccc(C(=O)Nc2ccc3c(c2)C(=O)N(C)[C@@H]2CC[C@@H](CC(=O)N[C@@H](C)c4ccccc4)O[C@H]2CO3)c1	-0.769
OC[C@@H]1[C@H](c2ccccc2)C2(CN(Cc3cccnc3)C2)N1Cc1ccncc1	1.79
Cc1ccc(-c2ccc([C@H]3[C@@H](CO)N4C(=O)CN(C(=O)c5cccnc5)C[C@@H]34)cc2)cc1	-1.71
COc1ccccc1C#Cc1ccc([C@@H]2[C@@H](CO)N3CCCCN(C(=O)C4CCC4)C[C@@H]23)cc1	-8.97*
O=C(C1CCCCC1)N1CC(=O)N2[C@H](CO)[C@@H](c3ccc(-c4cccnc4)cc3)[C@H]2C1	-0.581
COc1ccc(C#Cc2ccc([C@H]3[C@H](CO)N4CCCCN(S(=O)(=O)c5ccccc5)C[C@@H]34)cc2)cc1	4.74
O=C1CN(Cc2ccc(F)cc2)C[C@H]2[C@H](c3ccc(-c4ccccc4F)cc3)[C@H](CO)N12	-1.53
O=C(NC[C@@H]1N[C@@H](CO)[C@H]1c1ccccc1)c1ccccc1F	1.05
CN1C(=O)c2cc(NC(=O)Nc3ccccc3Cl)ccc2OC[C@H]2O[C@@H](CC(=O)NCCCN3CCOCC3)CC[C@@H]21	-6.1*
O=C(CC1CC1)N1CC(=O)N2[C@H](CO)[C@@H](c3ccc(/C=C/c4ccccc4)cc3)[C@@H]2C1	-1.21
O=C(c1cnccn1)N1CC(=O)N2[C@@H](CO)[C@H](c3ccc(-c4ccc(F)cc4)cc3)[C@@H]2C1	1.29
O=C(c1cnccn1)N1CC(=O)N2[C@H](CO)[C@@H](c3ccc(C#CCc4ccccc4)cc3)[C@H]2C1	-2.38
SMILES	IDE exosite FP
CN1C(=O)c2cc(NC(=O)Nc3ccccc3Cl)ccc2OC[C@H]2O[C@H](CC(=O)O)CC[C@H]21	-0.354
O=C(Cc1ccccc1)N1CC(=O)N2[C@@H](CO)[C@H](c3ccc(C#Cc4ccccc4)cc3)[C@@H]2C1	-2.76
CC(=O)N1CC(=O)N2[C@H](C1)[C@@H](c1ccc(-c3ccc(C)cc3)cc1)[C@@H]2CO	0.619
C[C@H](NC(=O)C[C@H]1CC[C@@H]2[C@@H](COc3ccc(NC(=O)C4CCOCC4)cc3C(=O)N2C)O1)c1ccccc1	-0.799
C/C=C/c1ccc([C@@H]2[C@@H](C#N)N(c3nc(-c4ccccc4)cs3)[C@H]2CO)cc1	3.68
Cc1noc(C)c1NC(=O)Nc1ccc2c(c1)C(=O)N([C@@H](C)CO)C[C@@H](C)[C@H](CN(C)Cc1ccc3c(c1)OCO3)OCCCC[C@@H](C)O2	1.1
C[C@@H](NC(=O)[C@@H]1[C@@H](CO)[C@@H]2Cn3c(ccc(-c4ccccc4F)c3=O)[C@H]1N2)c1ccccc1	0.728
COc1cccc(-c2ccc([C@@H]3[C@H](CO)N4C(=O)CN(C(=O)C5CCC5)C[C@@H]34)cc2)c1	-10.5*
COc1ccc(S(=O)(=O)Nc2ccc3c(c2)CC(=O)N([C@H](C)CO)C[C@H](C)[C@@H](CN(C)C(=O)Nc2c(C)noc2C)O3)cc1	1.25
Cc1cccc(-c2ccc([C@H]3[C@@H](CO)N4CCCCN(S(=O)(=O)c5cccc(C)c5)C[C@@H]34)cc2)c1	-1.08
C[C@@H]1COCc2cn(nn2)CCCC(=O)N1	1.97
Cc1cccc(-c2ccc([C@@H]3[C@H](CO)N4CCCCN(Cc5cncnc5)C[C@@H]34)cc2)c1	-7.52*
CN(C)CC#Cc1ccc([C@H]2[C@H]3CN(C(=O)C4CCC4)CCCCN3[C@H]2CO)cc1	2.25
